Gli-Sufu block – Gli-Sufu pathway antagonism; AID 588413; 340,000 tested, 0.74% active; Sufu-KO-LIGHT fibroblasts, Gli luciferase reporter luminescence; inhibition, % at 5 µM;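 active means inhibition above about 55%, limit read from the data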
697 NFkB inh – lowers PMA/ionomycin-induced NF-kB signal in 697 B cells; 697 B-cell NF-kB luciferase reporter, 16 h; 330,000 tested, 0.33% active; inhibition, % at 4 µM; in the data active means inhibition above about 35%
KLF5 inhibitor – suppresses KLF5 promoter-driven expression; DLD-1 KLF5 promoter-luciferase reporter, luminescence; inhibition, % at 5 µM; 290,000 tested, 0.23% active; AID 1700;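 active means inhibition above a per-plate limit of that plate's mean compound inhibition plus 3 SD, cut at about 60% in these data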;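 further: higher means less KLF5 promoter-driven luciferase light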
aSyn UTR inh – MLPCN primary screen, SNCA 5' untranslated region | inhibition, % (tested at 7.5 µM) | 300,000 tested, 0.82% active | alpha-synuclein 5'UTR reporter, inhibitor activity; in the data active means inhibition above about 60%; inconclusive means no clear call, values can overlap the other calls;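 further: H4 neuroglioblastoma cells stably carrying SNCA 5'UTR luciferase fusion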
Jurkat NFkB inh – inhibitors of the PMA/ionomycin-induced NF-kB reporter in Jurkat cells; PMA/ionomycin-induced NF-kB luciferase reporter, luminescence; inhibition, % at 4 µM; 330,000 tested, 0.53% active; in the data active means inhibition above about 50%
Mdm2-MdmX inh – disrupts the human Mdm2-MdmX interaction; O15151+Q00987; SaOS-2 split-luciferase Mdm2/MdmX complementation, luminescence; inhibition, % at 8 µM; 330,000 tested, 3% active; AID 485346;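 active means inhibition of at least 50% at 8 µM in the primary screen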
Target sequence (O15151 whole entry, looked up): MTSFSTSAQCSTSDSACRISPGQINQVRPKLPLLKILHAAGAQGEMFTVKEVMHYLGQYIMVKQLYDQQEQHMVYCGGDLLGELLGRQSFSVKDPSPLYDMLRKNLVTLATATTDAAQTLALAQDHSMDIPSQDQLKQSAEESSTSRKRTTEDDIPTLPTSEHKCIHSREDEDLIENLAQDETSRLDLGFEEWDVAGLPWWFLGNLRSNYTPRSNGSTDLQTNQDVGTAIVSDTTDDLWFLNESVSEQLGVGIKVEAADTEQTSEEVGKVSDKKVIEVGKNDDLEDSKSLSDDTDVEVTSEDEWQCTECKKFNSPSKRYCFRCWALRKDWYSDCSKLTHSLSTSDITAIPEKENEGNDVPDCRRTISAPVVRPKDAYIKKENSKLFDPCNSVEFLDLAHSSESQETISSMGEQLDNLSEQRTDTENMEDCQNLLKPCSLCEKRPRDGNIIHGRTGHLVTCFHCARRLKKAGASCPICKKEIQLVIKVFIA
Target sequence (Q00987 whole entry, looked up): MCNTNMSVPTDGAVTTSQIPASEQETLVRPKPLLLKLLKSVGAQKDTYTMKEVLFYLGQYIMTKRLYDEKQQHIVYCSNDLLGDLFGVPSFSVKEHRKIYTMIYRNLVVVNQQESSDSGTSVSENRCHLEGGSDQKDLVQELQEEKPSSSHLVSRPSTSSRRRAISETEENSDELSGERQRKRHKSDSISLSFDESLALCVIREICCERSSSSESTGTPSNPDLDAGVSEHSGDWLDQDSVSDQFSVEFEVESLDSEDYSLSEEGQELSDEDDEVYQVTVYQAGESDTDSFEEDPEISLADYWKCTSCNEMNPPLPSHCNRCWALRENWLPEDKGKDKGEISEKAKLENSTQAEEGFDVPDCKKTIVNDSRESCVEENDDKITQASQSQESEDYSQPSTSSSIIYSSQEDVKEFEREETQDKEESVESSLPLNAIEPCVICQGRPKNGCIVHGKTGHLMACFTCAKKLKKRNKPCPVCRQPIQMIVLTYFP
697 NFkB conf – lowers PMA/ionomycin-induced NF-kB signal in 697 B cells. 697 B-cell NF-kB luciferase, 16 h. shares compounds with 697 NFkB inh. inhibition, % at 4 µM. 2,000 tested, 35% active; in the data active means inhibition mostly above about 28%, no sharp cut-off; inactive means mostly below about 22%
Mdm2-MdmX conf – human Mdm2/MdmX binding inhibition, confirmed; 10,000 tested, 55% active; AID 489028; shares compounds with Mdm2-MdmX inh; inhibition, % at 8 µM; luminescent assay; in the data active means inhibition above about 40%
Full FLuc ctr – full-length luciferase inhibition in Mdm2/MdmX counter-screen. shares compounds with Mdm2-MdmX inh. SaOS-2 full-length luciferase counterscreen, luminescence. inhibition, % at 8 µM. 6,200 tested, 77% active. AID 504607;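 active means mean inhibition at 8 µM reaching about 37%, which flags the compound as non-specific, limit read from the data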;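 further: p53-null SaOS-2 cells with luciferase driven by a doxycycline-inducible promoter; compound on cells about two nights before reading with doxycycline added after day one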
Numbers stand for hits; 0 = inactive; ? = inconclusive; - = no result given. Compounds with a hit are over-represented: about 4.1% of the library has one in this group of screens.

SMILES | Gli-Sufu block | 697 NFkB inh | KLF5 inhibitor | aSyn UTR inh | Jurkat NFkB inh | Mdm2-MdmX inh | 697 NFkB conf | Mdm2-MdmX conf | Full FLuc ctr
Brc1ccc(-c2csc3ncnc(-n4nnc5ccccc54)c23)cc1 | 0 | 0 | 0 | 0 | 0 | 0 | - | - | -
CCN(CC)c1ccc2cc(-c3nc4ccccc4n3C)c(=O)oc2c1 | 0 | - | 0 | 0 | - | - | - | - | -
Cc1ccccc1-c1n[nH]c(=S)n1/N=C/c1c(C)nn(-c2ccccc2)c1C | 0 | 0 | 0 | 0 | 0 | 87 | 0 | 53 | 103
N/C(=N\OC(=O)c1ccc(Cl)cc1)c1ccc(Cl)cc1 | 0 | 0 | 0 | 0 | 0 | 0 | - | - | -
O=C(Nc1ccc([N+](=O)[O-])cc1Cl)c1cc(Cl)ccc1O | 56 | 0 | - | - | 0 | 100 | 0 | 97 | 51
Cn1nc(-c2ccc(N3CCOCC3)c(NS(=O)(=O)c3ccccc3)c2)c2ccccc2c1=O | 0 | 61 | 0 | 0 | 0 | 65 | 33 | 0 | -
N=c1c(C(=O)NC2CCCC2)cc2c(=O)n3ccccc3nc2n1CCCN1CCOCC1 | 0 | 0 | 0 | 0 | 0 | 0 | - | - | -
CCOc1ccc2nc(NC(=O)c3ccccn3)sc2c1 | 0 | 0 | 0 | 80 | 0 | 76 | 0 | 76 | 42
COc1ccc(CCNC(=O)c2cccc(S(=O)(=O)N3CCc4ccccc4C3)c2)cc1 | 0 | 0 | - | - | 0 | 0 | - | - | -
COc1ccc(Nc2nccc(-c3cccc(N)c3)n2)cc1 | 0 | 0 | 0 | 0 | 0 | 65 | 0 | 0 | -
COc1cc(O)c(C(CCN2CCCC(C)C2)c2cc(OC)c(OC)c(OC)c2)c(OC)c1 (stereo not given) | 0 | 0 | - | 0 | 0 | 0 | - | - | -
Fc1ccc(C2=Nn3c(nnc3-c3n[nH]c4c3CCC4)SC2)cc1 | 0 | 44 | 0 | 0 | 0 | 76 | 53 | 44 | 82
Cc1ccccc1OCCCC(=O)Nc1nccs1 | 0 | 0 | 0 | 0 | 0 | 0 | - | - | -
CCN(CC)c1ccc2cc(-c3nc4ccccc4[nH]3)c(=O)oc2c1 | 0 | 0 | 0 | 0 | 0 | 67 | 0 | 47 | 45
O=C(Nc1nc(-c2ccccc2)cs1)c1ccccc1NS(=O)(=O)c1ccc(F)cc1 | 0 | 47 | 0 | 63 | 0 | 90 | 52 | 89 | 0
COc1ccc(C2=Nn3c(nnc3-c3ccccc3F)SC2)cc1OC1CCCC1 | 0 | 0 | - | - | 0 | 100 | 0 | 86 | 0
O=C(NNC(=O)C1CCCN(S(=O)(=O)c2cccc(F)c2)C1)C1CC1 (stereo not given) | 0 | 0 | 0 | 0 | 0 | 0 | - | - | -
Cc1ccc(-n2c(-c3ccccc3)c[n+]3c2CCc2ccccc2-3)c(C)c1 | 87 | 49 | 0 | - | 0 | 82 | 28 | 66 | 0
CCc1nc2c(c(=O)c3ccccc3n2C)c(=O)n1CCc1ccc(OC)cc1 | - | 0 | 0 | 74 | 0 | 88 | 0 | 66 | 123
O=C(C1CCN(S(=O)(=O)c2cnc[nH]2)CC1)N1CCN(c2ccc([N+](=O)[O-])cc2)CC1 | 0 | 0 | 0 | 0 | 0 | 0 | - | - | -
N/C(=N\OC(=O)c1ccc(Cl)cc1Cl)c1ccc(Cl)cc1 | 0 | 0 | 0 | 0 | 0 | 53 | 0 | 50 | 146
CCC(=O)Nc1cccc(-c2ccc(N3CCN(C)CC3)nn2)c1 | 0 | 0 | 0 | 0 | 0 | 0 | - | - | -
CCCCCN(C(=O)CCC(=O)OCc1cccc(Cl)c1)c1c(N)n(CCCC)c(=O)[nH]c1=O | 0 | 0 | - | 0 | 0 | 0 | - | - | -
CC(CN1CCCC1)OC(=O)c1ccc(Br)cc1 (stereo not given) | 0 | 0 | 0 | 0 | 0 | 0 | - | - | -
CCOc1ccc2nc(NC(=O)Nc3ccccc3)sc2c1 | 0 | 0 | 0 | 0 | 0 | 0 | - | - | -
SMILES | Gli-Sufu block | 697 NFkB inh | KLF5 inhibitor | aSyn UTR inh | Jurkat NFkB inh | Mdm2-MdmX inh | 697 NFkB conf | Mdm2-MdmX conf | Full FLuc ctr
O=c1cnn([C@@H]2O[C@H](CO)[C@@H](O)[C@H]2O)c(=O)[nH]1 | 0 | 0 | 0 | 0 | 0 | 0 | 0 | - | -
Cc1cnc(=O)[nH]c1SCc1cccc([N+](=O)[O-])c1 | 0 | 0 | 0 | 0 | 0 | 0 | - | - | -
COc1cc(-c2ccc(NC(=O)NC3CC3)c(OC)c2)ccc1NC(=O)NC1CC1 | - | 0 | 0 | 0 | 0 | 91 | 0 | 57 | 73
Cc1ccc(-c2nc(Nc3ccc(O)cc3)c3ccccc3n2)cc1 | 0 | 0 | 0 | 0 | 0 | 0 | - | - | -
Cc1sc2nc(C3CC3)nc(SCC(=O)N3c4ccccc4CC3C)c2c1C (stereo not given) | 0 | 0 | 0 | 0 | 0 | 85 | 0 | 90 | 53
Cc1ccn2cc(CCNC(=O)CC(C)(C)C)nc2c1 | 0 | 0 | 0 | 0 | 0 | 0 | - | - | -
COc1ccc(C(=O)O/N=C(\N)c2ccccc2)c(OC)c1 | 0 | 0 | 0 | 0 | 0 | 93 | 0 | 77 | 164
Cc1ccc(C)c(-n2c(SCC(=O)NC(C(=O)O)C(C)C)nnc2-c2cccc(Cl)c2)c1 (stereo not given) | 0 | 0 | 0 | 0 | 0 | 0 | - | - | -
COc1ccc(CNC(=O)CN2C(=O)CCSc3ccc(S(=O)(=O)N4CCCC4)cc32)cc1 | 0 | 0 | 0 | 0 | 0 | 0 | - | - | -
COc1cc(C)c(C2NC(=O)c3ccccc3N2)cc1C (stereo not given) | 0 | - | - | - | - | - | - | - | -
CCN1C(=O)[C@@H]2Cc3c([nH]c4ccccc34)C(c3ccc(OC)cc3)N2C1=S (stereo not given in full) | 0 | 0 | 0 | 0 | 0 | 73 | 0 | 58 | 58
C[C@H](CO)N1C[C@H](C)[C@@H](CN(C)C(=O)Nc2ccc3c(c2)OCO3)Oc2c(NC(=O)Nc3ccc(C(F)(F)F)cc3)cccc2C1=O | 0 | 46 | - | - | 0 | 80 | 0 | 69 | 68
CC(=O)Nc1ccc(Nc2nc(-c3sc(NC(C)=O)nc3C)cs2)cc1 | 0 | 41 | 0 | 0 | 0 | 58 | 26 | 0 | -
CN(C)c1ccc2c3c(ccc(N(C)C)c13)C(=O)OC2 | 0 | 0 | 0 | 0 | 0 | 0 | - | - | -
CCN(CC)C(=O)N1c2ccccc2C=Cc2ccccc21 | 0 | 0 | 0 | 0 | 0 | 85 | 0 | 80 | 0
Cc1ccc(C)c(-n2nnnc2Sc2nnnn2-c2ccccc2)c1 | 0 | 35 | 0 | 0 | 0 | 100 | 33 | 79 | 52
O=C(Oc1ccnc2cc(Cl)ccc12)N1CCCCCC1 | 0 | 38 | 0 | 0 | 0 | 67 | 0 | 0 | 0
Cc1ccc2ccc(C3C(=O)c4ccccc4C3=O)nc2c1 | 0 | 0 | 0 | 0 | 0 | 0 | 0 | - | -
CC(C)(C)c1ccc(/C=C2\SC(=O)N(CCNC(=O)c3cccc(S(=O)(=O)N4CCOCC4)c3)C2=O)cc1 | 0 | 0 | 0 | 0 | 0 | 70 | 0 | 76 | 86
N=c1ccn2c(n1)OC1C(O)C(CO)OC12 (stereo not given) | 0 | 54 | 0 | 112 | 0 | 69 | 60 | 72 | 46
O=C(c1ccc(S(=O)(=O)N2CCc3ccccc3C2)cc1)N1CCCCC1 | 0 | 0 | 0 | 0 | 0 | 0 | - | - | -

Bioassay records from PubChem.
